Experimental data taken from PubChem BioAssay (Tox21).
Results filed as inconclusive are left out. Values without a mark were called inactive. Calls of active or inactive are those of the source. The call rests on the fitted dose curve; in most records, active means well fitted activation curve with a large enough effect; inconclusive means small, poorly fitted or top-dose-only effect; inactive means flat fitted curve, though single readings scatter.

Assay: qHTS assay to identify small molecule phospholipidosis (PLD) inducers (AID 1259344)
Details: HepG2 phospholipidosis, LipidTOX Red imaging, 24 h; series mostly up to 38.3 µM; PLD induction: at the top concentration
Description: National Center for Advancing Translational Sciences [NCATS]
Drug-induced Phospholipidosis (PLD) caused by cationic amphiphilic drugs is characterized by the appearance of unicentric or multicentric-lamellar bodies when viewed under electron microscope. Electron microscopy is the gold standard method for PLD detection, however, this method is time-consuming and labor intensive, making it unsuitable for evaluating a large set of compounds. A cell-based phospholipidosis assay has been developed using the LipidTox reagent in HepG2 cells and miniaturized into a 1536-well plate format. Drug induced phospholipid accumulation is stained with the LipidTox dyes in red color which then is determined using an automated high content screening system.
HepG2 cells are dispensed at 900 cells/3 uL/well into Collagen I-coated 1536-well black-wall/clear-bottom assay plates (Greiner Bio-One, Monroe, NC) using the Multidrop Combi 8 channel dispenser (Thermo Fisher, Waltham, MA, USA). The assay plates are incubated at 37 C for 4 hours to allow the cell attachment. 3 uL of 1:500 LipidTOX Red dye is added using the dispenser, and then 23 nL compounds are added via a Wako Pintool station (Wako Automation, San Diego, CA). Amiodarone, a known PLD inducer, was used as a positive control and DMSO was used as a negative control. The assay plates were then incubated at 37 C for 24 hours.
For fixations, 4 uL of 8% paraformaldehyde fixative solution containing 10 ug/mL Hoechst 33342 in Dulbecco's phosphate-buffered saline (DPBS) is added using a Kalypsys washer/dispenser (Kalypsys, San Diego, CA, USA). After incubation at room temperature for 30 min, the assay plates are washed once with DPBS using a Kalypsys washer/dispenser. The assay plates are then sealed and stored at 4 C before imaging. The fluorescence intensities (595 nm excitation, 615 nm emission for LipidTOX; 352 nm excitation, 461 nm emission for Hoechst 33342) are measured using an ImageXpress Micro Widefield High Content Screening System (Molecular Devices, Sunnyvale, CA, USA) with a 20x Plan Fluor objective. Images are acquired for one site in each well and analyzed with the MetaXpress software (Molecular Devices) using the Transfluor module. Several algorithmic outputs, such as pit count per well, pit count per cell, pit integrated intensity per well, and pit integrated intensity per cell, are used for quantitative image analysis for PLD.
On the % scale 0 is the no-effect control and ±100 the full control effect.

SMILES | PLD induction | outcome
CNC(C)(C)Cc1ccccc1 | 0.492% [at 15.5 µM] | 
CC(C)=CCN1CC[C@@]2(C)c3cc(O)ccc3C[C@@H]1[C@@H]2C | -0.955% [at 78.4 µM] | 
Oc1ccc([C@H]2CNCc3c2ccc(O)c3O)cc1O | -2.7% [at 7.66 µM] | 
Nc1ccc(N=Nc2ccccc2)cc1 | -3.27% [at 78.4 µM] | 
O=C(N[C@@H]1N=C(c2ccccc2F)c2cccc3c2N(CC3)C1=O)c1cc2ccccc2[nH]1 | -5.27% [at 0.306 µM] | 
COc1ccc(Cc2nccc3cc(OC)c(OC)cc23)cc1OC | -1.51% [at 15.5 µM] | 
COc1ccc2c3c1O[C@H]1[C@H](O)CC[C@H]4[C@@H](C2)N(C)CC[C@@]341 | 23.9% [at 78.4 µM] | 
CN1C(=O)[C@@H](NC(=O)c2cc3ccccc3[nH]2)N=C(c2ccccc2)c2ccccc21 | 6.32% | 
CCN(CC)Cc1nccn1-c1ccc([N+](=O)[O-])cc1C(=O)c1ccccc1Cl | 0.825% [at 7.66 µM] | 
C[C@]12C/C(=C/O)C(=O)C[C@@H]1CC[C@@H]1[C@@H]2CC[C@@]2(C)[C@H]1CC[C@]2(C)O | 3.71% | 
[O]=[Cr](=[O])([OH])[O][Cr](=[O])(=[O])[OH] |  | inactive
c1ccc2nc(N3CCNCC3)ccc2c1 | 0.765% | 
CC[C@]1(O)CC[C@H]2[C@@H]3CCC4=CCCC[C@@H]4[C@H]3CC[C@@]21C | 8.56% | 
CCCCC(CC)COC(=O)c1ccccc1C(=O)OCC(CC)CCCC (configuration not stated) | -6.92% [at 78.4 µM] | 
CC(C)NCC(O)c1ccccc1Cl (configuration not stated) | -0.133% | 
ClC1=C(Cl)[C@]2(Cl)[C@@H]3[C@H]4C[C@H]([C@@H]5O[C@H]45)[C@@H]3[C@@]1(Cl)C2(Cl)Cl | 3.49% | 
CCN(CC)CCc1c[nH]c2ccccc12 | 14.4% [at 78.4 µM] | 
Oc1ccc2[nH]cc(CCCCN3CC=C(c4ccccc4)CC3)c2c1 | 15.1% | 
CC(Cc1ccc(O)cc1)NCC(O)c1cc(O)cc(O)c1 (configuration not stated) | 0.262% | 

SMILES | PLD induction | outcome
CC(C)C(Br)C(=O)NC(N)=O (configuration not stated) | -0.337% | 
Clc1ccc(C2(Cn3cncn3)OCCO2)c(Cl)c1 | -0.544% | 
CN(C)CCc1c[nH]c2ccccc12 | -5.67% [at 151 µM] | 
COc1ccc2[nH]cc(CCN(C(C)C)C(C)C)c2c1 | 1.18% [at 78.4 µM] | 
CC(Cc1ccc2c(c1)OCO2)NO (configuration not stated) | -0.292% [at 78.4 µM] | 
CN1CCc2cc(Cl)c(O)cc2[C@H]2c3ccccc3CC[C@@H]21 | 8.13% | 
O=C(O)CCCCCCNC1c2ccccc2CCc2ccccc21 | 9.57% | 
CCCCC/C=C\C/C=C\C/C=C\C/C=C\CCCC(=O)NCC(=O)O | 0.136% [at 3.15 µM] | 
Cc1cccc(Cc2cnc[nH]2)c1C | -4.98% | 
O=Cc1ccccc1 |  | inactive
O=C(N[C@H]1N=C(c2ccccc2F)c2cccc3c2N(CC3)C1=O)c1cc2ccccc2[nH]1 | 7.43% | 
CN(C)C(=S)SSC(=S)N(C)C | 1.62% | 
O=C1C[C@@H]2OCC=C3CN4CC[C@]56c7ccccc7N1[C@H]5[C@H]2[C@H]3C[C@H]46 | 0.882% | 
CCN(CC)C(=O)N[C@@H]1C=C2c3cccc4[nH]cc(c34)C[C@@H]2N(C)C1 | 1.3% | 
C[N+]1(C)[C@@H]2CC[C@H]1CC(OC(=O)C(CO)c1ccccc1)C2 (some centres not stated) |  | inactive
CC(C)c1c(CN(C)C(C)Cc2ccccc2)n(C)n(-c2ccccc2)c1=O (configuration not stated) | 0.138% [at 15.5 µM] | 
Fc1ccc(C(OCCN2CCN(CCCc3ccccc3)CC2)c2ccc(F)cc2)cc1 | 0.0097% | 
COc1c2c(cc3c1OCO3)CCN(C)C2 | -0.839% [at 15.5 µM] | 
